Results on 14 compounds are retold here after PubChem BioAssay (NCI).

Holding throughout (test): NCI-60 one-dose screen, 48 h (100 = growth as untreated, 0 = no growth, -100 = all killed)
Common to all, as to conditions: 10 µM unless noted

The test system of assay [1] is DU-145 prostate.
Assay [2] has as its system K-562 leukemia.
For assay [3], the system named is MALME-3M melanoma.
Assay [4] has as its system MDA-MB-231 breast.
Assay [5] deals with RXF 393 renal.
For assay [6], the system named is SF-268 CNS.
Assay [7] concerns SF-295 CNS.
The subject of assay [8] is SF-539 CNS.
The subject of assay [9] is UACC-257 melanoma.
Assay [10] concerns M14 melanoma.

About 83,000 compounds went through this panel and 20% of them were active in at least one assay; those are over-represented in the sample as a whole.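 Step 1: grow cells in 96-well plates. Step 2: add test compound at a single concentration. Step 3: incubate 48 h. Step 4: record percent growth.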 A number with no mark means an inactive call. Activity calls are given as the source filed them. How the source made its calls: active means growth percent below 10; inactive means the rest.

As to `Fc1ccc(Nc2nc3nonc3nc2Nc2ccc(I)cc2)cc1`, the growth in [1] was 23%; in assay [2] it was 6.8% (active); in [3] it was -25.6% (active); in assay [4], -23.5% (active); in assay [5], -10.2% (active); in [6] it was 22%. For the same compound, the growth in [7] is -43.6% (active); in assay [8], 7.05% (active); in [9], -24.5% (active); in assay [10], -3.95% (active).

As for `COc1ccc(/C=N/NC(=O)CCN2c3ccccc3Sc3ccccc32)cc1`, the growth was 102% in assay [1]; 24% in assay [2]; 71.7% in [3]; 76.6% in assay [4]; 66.6% in assay [5]; 96.7% in assay [6]. In addition, the growth in assay [7] is 68.8%; in [8] it was 85.2%; in [9] it was 99.8%; in [10], 65.4%.

As to `O=c1oc2c(cnc3ccccc32)cc1-c1ccsc1`, the growth in assay [1] is 104%; in [2] it was 92.8%; in assay [3], 101%; in [4] it was 101%; in [5], 105%; in assay [6], 94.6%. For the same compound, the growth in [7] is 103%; in assay [8], 93.4%; in [9], 101%; in assay [10], 101%.

Take `COc1cc(-c2cc(-c3ccc(N(C)C)cc3)nc(N3CCC(O)CC3)c2C#N)cc(OC)c1OC`: the growth in assay [1] was 33%; in [2], 1.74% (active); in assay [3] it was -45.3% (active); in [4] it was -50.9% (active); in assay [5] it was -5.34% (active); in assay [6], 22.1%. Also, the growth in assay [7] is -44.3% (active); in assay [8], -0.969% (active); in assay [9] it was -51.8% (active); in [10] it was -69.3% (active).

Regarding `COc1cc(/C=C/C(=O)c2cccc(Nc3nc(Nc4ccccc4)nc(Nc4ccccc4)n3)c2)cc(OC)c1OC`, the growth is 60.9% in [1]; 24.1% in assay [2]; 69% in assay [3]; 56% in [4]; -32.4% (active) in assay [5]; 73.4% in [6]. Moreover, the growth in assay [7] is 72.9%; in assay [8], 78.7%; in [9], 106%; in [10], 78.5%.

With `CCOC(=O)c1nc(Nc2ccc(NC(=O)Nc3ccc(F)cc3)cc2)c2ccccc2n1`, the growth in [1] was 108%; in assay [2], 102%; in assay [3], 92.6%; in [4], 95.9%; in assay [5], 93.2%; in assay [6], 98.3%. For the same compound, the growth in [7] is 99.8%; in assay [8] it was 99.9%; in assay [9], 103%; in assay [10] it was 97%.

Turning to `COc1ccc2cc(C(=O)c3coc4ccc(O)cc34)ccc2c1`, the growth in assay [1] is 99.6%; in [2], 81.6%; in [3] it was 92.1%; in [4], 95%; in assay [5], 115%; in assay [6], 90.1%. Besides, the growth in [7] was 105%; in [8], 93.7%; in assay [9], 103%; in assay [10], 108%.

For `CCN1CC(=O)N(/N=C2\C(=O)Nc3ccccc32)C1=S`, the growth in assay [1] is 112%; in assay [2], 106%; in assay [3], 91%; in assay [4], 88.5%; in [5], 76.5%; in assay [6], 103%. The growth in assay [7] was 96.6%; in assay [8], 94.1%; in assay [9], 103%; in assay [10], 86%.

Turning to `COc1cc(NC(C)CCCNC(C)C)c2ncccc2c1OC` (stereo not given), the growth was 113% in assay [1]; 104% in assay [2]; 105% in assay [3]; 89% in assay [4]; 95% in [5]; 105% in assay [6]. The growth was 99.9% in assay [7], 85.6% in assay [8], 107% in assay [9] and 97% in assay [10].

For `CCCCNC(=O)Oc1ccc(/C(=C(/CC)Cc2ccccc2)c2ccc(OCCN3CCCCCC3)cc2)cc1`, the growth in [1] is 49.9%; in assay [2], -24.8% (active); in assay [3], -58.3% (active); in assay [4], 43.3%; in [5], 16.7%; in assay [6], 61%. Moreover, the growth is 91.9% in [7], -30.2% (active) in assay [8], 34.3% in [9] and -19.3% (active) in assay [10].

On to `O=C(c1ccc(Cl)cc1)N1CCN(c2ccnc3cc(Cl)ccc23)CC1`, for which the growth in [1] is 112%; in [2] it was 77.1%; in assay [3], 84.4%; in [4], 89.1%; in [5] it was 77.5%; in [6], 100%. The growth is 95.8% in assay [7], 100% in assay [8], 91% in [9] and 98% in assay [10].

Consider `CC(=O)Nc1nc2ccc(NS(=O)(=O)c3cccc4c(N(C)C)cccc34)cc2[nH]1`, for which the growth is 87.8% in assay [1]; 20.6% in [2]; 52.3% in [3]; 63.5% in assay [4]; 53.8% in assay [5]; 65.6% in assay [6]. The growth is 37.3% in [7], 57.9% in [8], 61.9% in assay [9] and 35.9% in assay [10].

Consider `O=[N+]([O-])/C(=C/C=C/c1ccccc1)c1ccccc1`, for which the growth is 26% in [1]; 24.4% in assay [2]; 96.1% in assay [3]; 61.7% in [4]; 35.4% in assay [5]; 35.3% in [6]. Further, the growth is 91.5% in assay [7], 36.8% in [8], 77% in [9] and 37.8% in assay [10].

On to `N#CCSc1nnc2n(Cc3ccccc3)c(=O)c3c4c(sc3n12)CCCC4`, for which the growth in assay [1] was 107%; in [2] it was 70.5%; in assay [3], 99.5%; in assay [4], 98.8%; in [5] it was 83%; in [6], 98%. Also, the growth in [7] was 102%; in [8], 104%; in assay [9], 98.9%; in assay [10], 109%.
